In paper PMC7862700, “An all-to-all approach to the identification of sequence-specific readers for epigenetic DNA modifications on cytosine”:

Tests used:
Test in all cases: DAPPL (digital affinity profiling via proximity ligation, sequencing); 10 mM Tris-HCl pH 7.5, 50 mM NaCl, 1 mM DTT, 4% glycerol, room temperature, 30 min; GST-TFs on glutathione beads, 16-mer random dsDNA library, 0.1% formaldehyde crosslink after washing; high values mean tight binding
FEV = target: T1, FEV (Homo sapiens, UniProt Q99581 1-238); details: protein: recombinant; tags: N-terminal GST; dsDNA, one strand shown
T1 sequence: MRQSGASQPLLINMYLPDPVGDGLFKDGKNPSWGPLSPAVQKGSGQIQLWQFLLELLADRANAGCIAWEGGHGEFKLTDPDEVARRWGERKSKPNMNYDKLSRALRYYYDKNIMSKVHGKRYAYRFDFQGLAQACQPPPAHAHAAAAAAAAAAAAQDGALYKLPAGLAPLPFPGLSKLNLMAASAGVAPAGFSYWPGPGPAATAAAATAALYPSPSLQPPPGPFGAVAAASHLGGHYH
Method in brief: (§1)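 The binding signal reported is, for every hexamer, its read frequency for a factor over its read frequency for the tag-only sample. Reads came from pools of yeast-expressed, GST-fused human transcription factors on glutathione beads, barcoded with DNA and mixed with that sample, which were incubated with 200 nmole of a random double-stranded 16-mer DNA library in Tris/NaCl/DTT/glycerol buffer at room temperature for 30 min. After washing, the pools were crosslinked with 0.1% formaldehyde, proximity-ligated with BsaI/T4 ligase for 1 h at 37 °C, PCR-amplified and sequenced on an Illumina NextSeq500.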

ETV5 = ETV5 (Homo sapiens, UniProt P41161 1-510); details: protein: recombinant; tags: N-terminal GST; dsDNA, one strand shown
Sequence of ETV5 (P41161 whole entry): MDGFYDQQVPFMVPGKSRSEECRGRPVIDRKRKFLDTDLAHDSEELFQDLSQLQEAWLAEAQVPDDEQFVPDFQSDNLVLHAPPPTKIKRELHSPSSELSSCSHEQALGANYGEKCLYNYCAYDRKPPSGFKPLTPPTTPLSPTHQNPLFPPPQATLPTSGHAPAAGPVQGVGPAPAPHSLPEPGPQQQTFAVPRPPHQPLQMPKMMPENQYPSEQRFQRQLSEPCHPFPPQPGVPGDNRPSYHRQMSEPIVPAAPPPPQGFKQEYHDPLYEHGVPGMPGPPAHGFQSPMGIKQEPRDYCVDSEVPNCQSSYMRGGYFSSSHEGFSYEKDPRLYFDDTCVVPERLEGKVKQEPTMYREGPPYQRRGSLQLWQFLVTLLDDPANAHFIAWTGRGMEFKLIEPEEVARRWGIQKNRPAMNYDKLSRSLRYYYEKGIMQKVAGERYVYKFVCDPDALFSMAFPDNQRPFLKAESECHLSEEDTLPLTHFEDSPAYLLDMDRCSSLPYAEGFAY
Method in brief: as §1

HSF1 = HSF1 (Homo sapiens, UniProt Q00613 1-529); details: protein: recombinant; tags: N-terminal GST; chain copies: 3; dsDNA, one strand shown
Sequence of HSF1 (Q00613 whole entry): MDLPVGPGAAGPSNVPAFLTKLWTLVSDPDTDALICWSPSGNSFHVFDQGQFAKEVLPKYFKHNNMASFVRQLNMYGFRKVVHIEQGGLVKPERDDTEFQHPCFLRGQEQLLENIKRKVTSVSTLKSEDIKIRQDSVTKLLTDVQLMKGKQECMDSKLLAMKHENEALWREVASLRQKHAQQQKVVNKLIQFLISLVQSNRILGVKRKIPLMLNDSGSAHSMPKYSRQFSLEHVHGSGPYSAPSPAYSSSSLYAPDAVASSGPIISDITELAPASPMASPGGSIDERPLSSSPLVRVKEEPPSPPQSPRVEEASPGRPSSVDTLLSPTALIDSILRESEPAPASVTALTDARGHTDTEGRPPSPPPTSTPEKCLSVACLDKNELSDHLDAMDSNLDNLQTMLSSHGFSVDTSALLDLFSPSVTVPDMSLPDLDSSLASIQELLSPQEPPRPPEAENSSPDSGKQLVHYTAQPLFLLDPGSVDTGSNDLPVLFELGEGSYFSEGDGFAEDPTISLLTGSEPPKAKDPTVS
Method in brief: as §1

SPIC = target: T2, SPIC (Homo sapiens, UniProt Q8N5J4 1-248); details: protein: recombinant; tags: N-terminal GST; dsDNA, one strand shown
T2 sequence: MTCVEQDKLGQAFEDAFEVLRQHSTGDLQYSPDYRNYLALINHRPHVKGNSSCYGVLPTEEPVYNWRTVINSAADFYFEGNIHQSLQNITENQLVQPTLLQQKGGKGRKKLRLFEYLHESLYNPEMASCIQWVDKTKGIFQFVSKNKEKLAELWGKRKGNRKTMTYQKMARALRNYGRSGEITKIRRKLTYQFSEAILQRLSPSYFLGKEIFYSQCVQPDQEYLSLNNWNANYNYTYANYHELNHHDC
Method in brief: as §1

ELF4 = ELF4 (Homo sapiens, UniProt Q99607 1-663); details: protein: recombinant; tags: N-terminal GST; dsDNA, one strand shown
Sequence of ELF4 (Q99607 whole entry): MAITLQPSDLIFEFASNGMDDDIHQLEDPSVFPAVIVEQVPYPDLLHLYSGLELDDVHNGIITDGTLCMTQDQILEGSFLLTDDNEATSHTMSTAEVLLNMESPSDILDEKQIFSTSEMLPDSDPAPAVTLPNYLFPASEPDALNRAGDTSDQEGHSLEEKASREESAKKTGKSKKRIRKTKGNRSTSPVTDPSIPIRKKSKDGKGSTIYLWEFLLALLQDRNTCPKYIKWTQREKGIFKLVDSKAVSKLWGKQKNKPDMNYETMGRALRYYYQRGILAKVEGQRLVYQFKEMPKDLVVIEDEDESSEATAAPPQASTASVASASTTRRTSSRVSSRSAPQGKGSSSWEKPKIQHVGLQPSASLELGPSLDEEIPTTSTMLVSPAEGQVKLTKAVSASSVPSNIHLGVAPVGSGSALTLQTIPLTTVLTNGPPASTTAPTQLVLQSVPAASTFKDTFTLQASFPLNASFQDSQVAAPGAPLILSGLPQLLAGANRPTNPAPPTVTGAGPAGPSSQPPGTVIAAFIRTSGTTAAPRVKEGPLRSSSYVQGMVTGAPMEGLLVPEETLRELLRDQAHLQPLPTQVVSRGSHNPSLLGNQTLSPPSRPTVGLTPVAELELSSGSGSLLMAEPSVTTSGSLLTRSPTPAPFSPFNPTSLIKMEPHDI
Method in brief: as §1

ELK4 = target: T3, ELK4 (Homo sapiens, UniProt P28324-2 1-405); details: protein: recombinant; tags: N-terminal GST; dsDNA, one strand shown
T3 sequence: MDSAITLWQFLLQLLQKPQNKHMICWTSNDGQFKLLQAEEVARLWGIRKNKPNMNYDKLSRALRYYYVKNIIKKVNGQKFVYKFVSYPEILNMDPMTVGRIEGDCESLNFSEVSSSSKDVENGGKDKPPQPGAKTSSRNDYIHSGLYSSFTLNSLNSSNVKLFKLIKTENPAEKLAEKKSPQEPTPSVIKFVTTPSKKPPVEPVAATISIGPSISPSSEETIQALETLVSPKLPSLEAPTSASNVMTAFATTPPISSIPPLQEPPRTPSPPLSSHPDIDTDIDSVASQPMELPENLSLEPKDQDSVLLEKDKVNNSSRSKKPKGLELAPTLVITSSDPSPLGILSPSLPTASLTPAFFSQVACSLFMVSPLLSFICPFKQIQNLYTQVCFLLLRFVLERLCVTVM
Method in brief: as §1

ETV2 = target: T4, ETV2 (Homo sapiens, UniProt O00321 1-342); details: protein: recombinant; tags: N-terminal GST; dsDNA, one strand shown
T4 sequence: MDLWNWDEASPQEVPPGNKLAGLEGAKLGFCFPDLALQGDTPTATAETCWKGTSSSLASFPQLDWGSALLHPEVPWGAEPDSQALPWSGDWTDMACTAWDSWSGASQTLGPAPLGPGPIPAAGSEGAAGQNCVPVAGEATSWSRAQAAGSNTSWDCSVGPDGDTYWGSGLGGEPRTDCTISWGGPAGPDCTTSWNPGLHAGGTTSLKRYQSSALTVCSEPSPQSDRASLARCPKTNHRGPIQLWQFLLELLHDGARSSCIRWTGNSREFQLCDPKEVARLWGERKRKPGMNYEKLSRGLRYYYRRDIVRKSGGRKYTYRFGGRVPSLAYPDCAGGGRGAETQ
Method in brief: as §1

ELF3 = target: T5, ELF3 (Homo sapiens, UniProt P78545 1-371); details: protein: recombinant; tags: N-terminal GST; dsDNA, one strand shown
T5 sequence: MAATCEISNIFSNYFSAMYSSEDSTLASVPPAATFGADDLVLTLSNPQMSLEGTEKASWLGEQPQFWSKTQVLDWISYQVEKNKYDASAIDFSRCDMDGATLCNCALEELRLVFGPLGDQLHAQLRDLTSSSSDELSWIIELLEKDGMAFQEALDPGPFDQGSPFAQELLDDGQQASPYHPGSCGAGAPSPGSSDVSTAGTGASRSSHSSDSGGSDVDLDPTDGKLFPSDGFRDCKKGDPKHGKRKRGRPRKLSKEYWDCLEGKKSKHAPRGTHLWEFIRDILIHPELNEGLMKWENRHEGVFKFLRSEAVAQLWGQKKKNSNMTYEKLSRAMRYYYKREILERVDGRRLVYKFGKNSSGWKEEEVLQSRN
Method in brief: as §1

CRX = CRX (Homo sapiens, UniProt O43186 1-299); details: protein: recombinant; tags: N-terminal GST; dsDNA, one strand shown
Sequence of CRX (O43186 whole entry): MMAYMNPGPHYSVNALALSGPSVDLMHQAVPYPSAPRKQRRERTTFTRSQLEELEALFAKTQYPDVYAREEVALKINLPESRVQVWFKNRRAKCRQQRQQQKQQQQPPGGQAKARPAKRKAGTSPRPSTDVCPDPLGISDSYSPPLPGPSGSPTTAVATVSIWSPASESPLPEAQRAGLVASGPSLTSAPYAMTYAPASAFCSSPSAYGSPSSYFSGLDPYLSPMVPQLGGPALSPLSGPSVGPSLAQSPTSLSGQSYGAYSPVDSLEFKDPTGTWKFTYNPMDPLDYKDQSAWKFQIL
Method in brief: as §1

ETV1 = ETV1 (Homo sapiens, UniProt P50549 1-477); details: protein: recombinant; tags: N-terminal GST; dsDNA, one strand shown
Sequence of ETV1 (P50549 whole entry): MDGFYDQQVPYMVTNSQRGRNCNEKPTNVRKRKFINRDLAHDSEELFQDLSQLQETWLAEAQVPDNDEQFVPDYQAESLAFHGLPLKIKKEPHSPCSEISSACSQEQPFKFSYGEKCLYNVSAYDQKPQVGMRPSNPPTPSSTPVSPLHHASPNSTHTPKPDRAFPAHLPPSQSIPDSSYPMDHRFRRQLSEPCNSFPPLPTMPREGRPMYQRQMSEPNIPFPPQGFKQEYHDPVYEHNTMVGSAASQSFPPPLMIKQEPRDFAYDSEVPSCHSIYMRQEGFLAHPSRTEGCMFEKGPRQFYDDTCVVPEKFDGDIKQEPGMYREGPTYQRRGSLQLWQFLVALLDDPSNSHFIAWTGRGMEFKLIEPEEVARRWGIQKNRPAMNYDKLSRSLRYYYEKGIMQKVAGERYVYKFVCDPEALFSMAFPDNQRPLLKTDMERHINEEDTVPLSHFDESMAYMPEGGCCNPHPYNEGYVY
Method in brief: as §1

TCTCAG
binding signal (FEV): 1.37 fold enrichment (6-mer frequency, TF over GST control)
binding signal (ETV5): 1.33 fold enrichment (6-mer frequency, TF over GST control)
binding signal (HSF1): 1.4 fold enrichment (6-mer frequency, TF over GST control)
binding signal (SPIC): 1.16 fold enrichment (6-mer frequency, TF over GST control)
binding signal (ELF4): 1.36 fold enrichment (6-mer frequency, TF over GST control)
binding signal (ELK4): 1.34 fold enrichment (6-mer frequency, TF over GST control)
binding signal (ETV2): 1.37 fold enrichment (6-mer frequency, TF over GST control)
binding signal (ELF3): 1.37 fold enrichment (6-mer frequency, TF over GST control)
binding signal (CRX): 1.46 fold enrichment (6-mer frequency, TF over GST control)
binding signal (ETV1): 1.33 fold enrichment (6-mer frequency, TF over GST control)
